Assay outcomes (PubChem)
Menin MLL FP TR: qHTS Assay for Inhibitors Targeting the Menin-MLL Interaction in MLL Related Leukemias: Competition With Texas Red Labeled MLL-derived Mutant Peptide. O00255. Menin + Texas Red MLL mutant peptide, fluorescence polarization. Potency, µM (series often up to 61.6 µM), most hits filed as inhibitors. actives 0.23% (n = 270,000). AID 1768, 2009; active means well fitted inhibition curve with a large enough effect in the polarisation, with a control signal flat, not every such curve was filed as active; inconclusive means small, poorly fitted or top-dose-only effect, or effect the other way, or a change in a side signal; inactive means no such curve, though single readings can be large or run the other way; the % refers to the polarisation
Target sequence (O00255 whole entry, looked up): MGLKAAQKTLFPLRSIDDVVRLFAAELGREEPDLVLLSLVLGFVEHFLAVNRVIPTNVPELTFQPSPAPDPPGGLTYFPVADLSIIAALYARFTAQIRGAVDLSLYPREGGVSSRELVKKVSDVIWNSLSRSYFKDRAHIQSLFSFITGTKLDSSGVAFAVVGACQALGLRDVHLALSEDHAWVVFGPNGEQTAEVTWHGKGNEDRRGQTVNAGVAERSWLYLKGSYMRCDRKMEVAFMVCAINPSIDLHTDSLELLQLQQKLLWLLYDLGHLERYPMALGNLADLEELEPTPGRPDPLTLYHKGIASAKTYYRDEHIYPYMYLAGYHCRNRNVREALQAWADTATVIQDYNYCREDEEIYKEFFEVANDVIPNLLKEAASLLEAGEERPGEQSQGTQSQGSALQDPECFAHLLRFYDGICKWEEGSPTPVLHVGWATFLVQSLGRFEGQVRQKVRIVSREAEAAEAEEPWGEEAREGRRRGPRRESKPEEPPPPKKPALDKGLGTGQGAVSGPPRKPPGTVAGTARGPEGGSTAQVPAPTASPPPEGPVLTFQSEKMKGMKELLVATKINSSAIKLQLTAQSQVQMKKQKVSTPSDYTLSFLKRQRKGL
RGS12 GoLoco inh: qHTS Assay for Inhibitors of RGS12 GoLoco Motif Activity (Red Fluorophore). actives 0.44% (n = 230,000). Gai1:RGS12 GoLoco peptide FP, rhodamine, 10 min. Potency, µM (highest dose often 61.6 µM), most hits filed as inhibitors. Guanine nucleotide-binding protein G(i) subunit alpha-1 (Homo sapiens), P63096. AID 880, 2007; active means well fitted inhibition curve with a large enough effect, not every such curve was filed as active; inactive means no such curve, though single readings can be large or run the other way; further: nearly all actives have a fitted effect of over 30% in size
Menin-MLL FL inh: qHTS Assay for Inhibitors Targeting the Menin-MLL Interaction in MLL Related Leukemias: Competition With Fluorescein Labeled MLL-derived Peptide. 290,000 tested, under 10 active. AID 1766, 2009. Fluorescence polarization, fluorescein-MLL peptide displacement from menin. FP activity change, % at 61.4 µM; active means well fitted curve in the direction sought with a large enough effect in the polarisation, not every such curve was filed as active; inconclusive means small, poorly fitted or top-dose-only effect, or effect the other way, or a change in a side signal; inactive means no such curve, though single readings can be large or run the other way; the % refers to the polarisation
CXXC DNA block: qHTS Fluorescence Polarization Assay for Inhibitors of MLL CXXC domain - DNA interaction | Histone-lysine N-methyltransferase 2A (Homo sapiens), Q03164 | MLL-CXXC / FITC-HOXA9 DNA fluorescence polarization | Potency, µM (doses to about 115 µM), hits mostly inhibitors | actives 0.037% (n = 290,000) | AID 2662, 2010; active means well fitted inhibition curve with a large enough effect in the polarisation, with a control signal flat, not every such curve was filed as active; inconclusive means small, poorly fitted or top-dose-only effect, or effect the other way, or a change in a side signal; inactive means no such curve, though single readings can be large or run the other way; the % refers to the polarisation
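Fluorescence polarization: 7 uM MLL-CXXC (stock) preincubated 5 min with compounds, then 50 nM fluorescein-HOX-A9 DNA (stock) added; 30 min ambient. Buffer 50 mM Tris-HCl pH 7.5, 50 mM NaCl, 1 mM DTT, 0.05% BSA.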
TR SRC2 fluor cs: Total Fluorescence Counterscreen for Inhibitors of the Interaction of Thyroid Hormone Receptor and Steroid Receptor Coregulator 2; TRb/SRC2 Texas Red total fluorescence interference; Potency, µM (top dose mostly 106 µM); actives 0.29% (n = 280,000); active means well fitted curve in either direction with a large enough effect; inconclusive means small, poorly fitted or top-dose-only effect
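Human TRβ ligand-binding domain (0.6 uM) and Texas Red SRC2 peptide (20 nM) in Tris buffer with 1 uM T3 and 5% DMSO were incubated with pinned compound for 5 hr at ambient temperature. Total fluorescence was computed as S + 2P (555/632 nm).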
TRb-SRC2 inh: qHTS for Inhibitors of the Interaction of Thyroid Hormone Receptor and Steroid Receptor Coregulator 2. Thyroid hormone receptor beta (Homo sapiens), P10828. TRbeta-SRC2 peptide binding, fluorescence polarization; receptor liganded with 1 µM T3. Potency, µM (doses to about 106 µM), most hits filed as inhibitors. actives 0.065% (n = 280,000). AID 1469, 2008; active means well fitted inhibition curve with a large enough effect; inconclusive means small, poorly fitted or top-dose-only effect, or effect the other way; further: nearly all actives have a fitted effect of over 50% in size
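Assay buffer: 20 mM Tris-HCl, 100 mM NaCl, 10% glycerol, 1 mM EDTA, 0.01% NP-40, 1 mM DTT, 1 uM T3, 5% DMSO; TRb LBD 0.6 uM, Texas Red SRC2 20 nM; FP after 5 hr.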
Large screens that a line does not name were inactive; [ ] = remark or other dose. The list is not random: actives were taken first. Their share in the collection is about 0.5%.

CCCCCCCCCc1ccccc1	none (no result: Menin MLL FP TR, RGS12 GoLoco inh, Menin-MLL FL inh, CXXC DNA block)
Cc1ccc(N=Cc2ccc(N(C)C)cc2)cc1	none
CCCCCCCC1CCC(=O)O1 (centres undefined)	none (no result: Menin MLL FP TR, RGS12 GoLoco inh, Menin-MLL FL inh, CXXC DNA block)
CCOP(=O)(OCC)c1nc(-c2ccccc2)oc1N1CCCCC1	Menin MLL FP TR 31.6µM (no result: RGS12 GoLoco inh, TR SRC2 fluor cs, TRb-SRC2 inh)
CCOc1ccccc1-c1c2cc(O)c(=O)cc-2oc2cc(O)c(O)cc12	Menin MLL FP TR inconclusive, Menin-MLL FL inh inconclusive, CXXC DNA block inconclusive
CN(C)CCOCCN(C)C	none (no result: Menin MLL FP TR, RGS12 GoLoco inh, Menin-MLL FL inh, CXXC DNA block)
CCn1c(C)nc2cc(-c3nc4n(n3)Cc3ccccc3-4)ccc21	Menin MLL FP TR 28.2µM
CCOP(=O)(OCC)c1nc(-c2cccc3ccccc23)oc1N1CCCCC1	none
CCCCn1nnnc1SCC(=O)Nc1ccc(N(C)C)cc1	RGS12 GoLoco inh 10µM
CCCCC/C=C\C/C=C\CCCCCCCC(=O)OC	none (no result: Menin MLL FP TR, RGS12 GoLoco inh, Menin-MLL FL inh, CXXC DNA block)
O=c1c(O)c(-c2cc(O)c(O)c(O)c2)oc2cc(O)ccc12	Menin MLL FP TR inconclusive, Menin-MLL FL inh inconclusive (no result: RGS12 GoLoco inh, CXXC DNA block)
CC1(C(=O)NC2CCCCC2)Cc2ccccc2C(=O)N1Cc1ccc(F)cc1 (centres undefined)	TR SRC2 fluor cs 31.6µM[quencher] (no result: Menin MLL FP TR, RGS12 GoLoco inh, Menin-MLL FL inh, CXXC DNA block)
Cc1cccc(N2C(=O)c3cccc4c(N(C)CCO)ccc(c34)C2=O)c1	RGS12 GoLoco inh 25.1µM, Menin-MLL FL inh inconclusive, CXXC DNA block inconclusive
CCCCn1nnnc1SCC(=O)Nc1ccc(F)cc1	none
CCOc1ccccc1NC(=O)COC(=O)Cc1ccc(-c2ccccc2)cc1	TR SRC2 fluor cs 31.6µM[quencher], TRb-SRC2 inh inconclusive
CC[n+]1c(C)sc2c(C)cc(C)cc21	RGS12 GoLoco inh 2.51µM
CCC[C@H](NC(=O)[C@H](Cc1ccc(O[S+](=O)([O-])O)cc1)NC(=O)OC(C)(C)C)C(=O)NCC(=O)N[C@@H](Cc1c[nH]c2ccccc12)C(=O)N[C@@H](CCC)C(=O)N[C@@H](CC(=O)OCCc1ccccc1)C(=O)O	none (no result: RGS12 GoLoco inh, CXXC DNA block)
CN(C)c1ccc(C=Nc2ccc(N(C)C)cc2)cc1	Menin MLL FP TR inconclusive, TR SRC2 fluor cs inconclusive, TRb-SRC2 inh 50.1µM
CCOc1ccccc1NC(=O)COC(=O)Cc1cccs1	none (no result: RGS12 GoLoco inh, TR SRC2 fluor cs, TRb-SRC2 inh)
O=C(/C=C/c1ccc(O)c(O)c1)c1ccc(O)cc1O	none (no result: RGS12 GoLoco inh, CXXC DNA block)
Cc1ccc(-c2nc3n(n2)Cc2ccccc2-3)cc1	none
O=C(NNC(=O)c1cc2cc3ccccc3nc2s1)c1ccc(F)cc1	Menin MLL FP TR 3.16µM (no result: TR SRC2 fluor cs, TRb-SRC2 inh)
COc1ccccc1-c1cc(=O)c2cc(O)ccc2o1	none (no result: CXXC DNA block)
O=S(=O)(O)c1cc(S(=O)(=O)O)c2c(N=Nc3ccccc3)c(O)ccc2c1	none (no result: Menin MLL FP TR, RGS12 GoLoco inh, Menin-MLL FL inh, CXXC DNA block)
N#CCCCS(=O)(=O)c1nnnn1C1CCCCC1	none (no result: CXXC DNA block)
COc1ccc(OC)c(-c2c3cc(O)c(=O)cc-3oc3cc(O)c(O)cc23)c1	Menin MLL FP TR inconclusive, RGS12 GoLoco inh 10µM, Menin-MLL FL inh inconclusive, CXXC DNA block inconclusive, TR SRC2 fluor cs 44.7µM[fluorescent], TRb-SRC2 inh 25.1µM
CCCN(CCC)C(=O)Cn1c(=O)n(-c2ccc(CC)cc2)c(=O)c2c3c(sc21)CCC3	TR SRC2 fluor cs 0.199µM[quencher] (no result: Menin MLL FP TR, RGS12 GoLoco inh, Menin-MLL FL inh, CXXC DNA block)
CN(C)c1ccc(/C=C/C=C2/SC(=S)N(c3ccccc3)C2=O)cc1	Menin-MLL FL inh inconclusive, TR SRC2 fluor cs 3.16µM[fluorescent], TRb-SRC2 inh inconclusive (no result: Menin MLL FP TR)
O=c1cc2oc3cc(O)c(O)cc3c(-c3ccccc3O)c-2cc1O	RGS12 GoLoco inh 7.94µM, Menin-MLL FL inh inconclusive, CXXC DNA block inconclusive, TR SRC2 fluor cs 39.8µM[fluorescent], TRb-SRC2 inh 17.8µM (no result: Menin MLL FP TR)
CCCCCCCCCCCCCCCCn1cc[n+](Cc2ccccc2)c1C	Menin MLL FP TR 22.4µM (no result: RGS12 GoLoco inh, CXXC DNA block)
CCc1cccc2c(C(=O)CSc3nncn3-c3ccccc3OC)c[nH]c12	TR SRC2 fluor cs 89.1µM[quencher]
Cc1ccc(C(=O)Nc2ccc3c(c2)N(C)C(=O)c2ccccc2S3)cc1F	none (no result: Menin MLL FP TR, RGS12 GoLoco inh, Menin-MLL FL inh, CXXC DNA block)
COC(=O)c1ccccc1C(=O)O	none (no result: Menin MLL FP TR, RGS12 GoLoco inh, Menin-MLL FL inh, CXXC DNA block)
